Screening data as filed in PubChem.
A selection: hits, their analogues and other compounds. The true share with any hit is near 9.2%.
FLuc counter: qHTS profiling assay for firefly luciferase inhibitor/activator using purifed enzyme and Km concentrations of substrates (counterscreen for miR-21 project) | Luciferin 4-monooxygenase (Photinus pyralis), P08659 | purified FLuc, Km substrates, luminescence inhibition | Potency, µM (top dose mostly 57.5 µM), for the others: at the top dose activity change, negative = inhibition, usual class: inhibitors | 6.9% of 360,000 active;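 further: plate controls were vehicle for no effect and reference inhibitor for full effect; nearly all actives have a fitted effect of over 55% in size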
Target sequence (P08659 whole entry, looked up): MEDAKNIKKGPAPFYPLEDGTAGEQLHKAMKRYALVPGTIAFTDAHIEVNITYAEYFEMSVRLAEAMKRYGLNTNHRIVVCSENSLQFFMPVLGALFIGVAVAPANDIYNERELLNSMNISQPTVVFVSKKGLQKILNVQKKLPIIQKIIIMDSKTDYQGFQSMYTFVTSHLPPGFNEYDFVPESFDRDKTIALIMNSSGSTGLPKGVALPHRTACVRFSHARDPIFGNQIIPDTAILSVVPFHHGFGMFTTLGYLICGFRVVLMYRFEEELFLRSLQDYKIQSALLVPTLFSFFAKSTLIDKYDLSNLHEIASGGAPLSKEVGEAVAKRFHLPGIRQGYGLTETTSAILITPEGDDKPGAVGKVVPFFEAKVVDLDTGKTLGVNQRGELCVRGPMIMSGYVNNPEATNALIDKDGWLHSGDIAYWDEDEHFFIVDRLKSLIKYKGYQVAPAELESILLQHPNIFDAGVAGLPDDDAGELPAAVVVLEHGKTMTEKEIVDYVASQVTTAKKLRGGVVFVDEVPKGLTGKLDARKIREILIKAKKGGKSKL
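Purified P. pyralis luciferase (10nM final) with 10uM D-luciferin and 10uM ATP (Km levels) in 50mM Tris acetate pH 7.5, 10mM Mg acetate, 0.01% Tween-20, 0.05% BSA; qHTS 6-point titration, ~60 µM downward; luminescence read.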
ELG1 genotoxic: qHTS screen for small molecules that induce genotoxicity in human embryonic kidney (HEK293T) cells expressing luciferase-tagged ELG1; HEK293T ELG1-luciferase reporter, luminescence, 16 h; Potency, µM (doses to about 46 µM), inactives show at the highest dose activity change, positive = activation, hits mostly activators; 1.3% of 330,000 active; AID 504466, 2011; further: % of control where 0% means no effect; nearly all actives have a fitted effect of over 60% in size
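Reporter readout depends on ELG1 protein level, which increases with genetic stress. After 16 hr compound exposure at 37 °C, luciferase activity was quantified using ONE-Glo.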
ELG1 DNA repair: qHTS screen for small molecules that inhibit ELG1-dependent DNA repair in human embryonic kidney (HEK293T) cells expressing luciferase-tagged ELG1; Potency, µM (titrated, usually from 46.1 µM), inactives show at the highest dose activity change, negative = inhibition, usual class: inhibitors; 2.3% of 330,000 active; HEK293T ELG1-luciferase reporter, luminescence, 16 h; DNA damage induced by 5-fluorouridine; further: on the % scale 0 is the no-effect control and ±100 the full control effect; nearly all actives have a fitted effect of over 55% in size
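Overnight (16 hr) co-exposure of 2,000 cells/well to 5-fluorouridine and compound at 37 °C preceded detection. Luciferase was quantified via ONE-Glo luminescence; loss of signal denotes inhibition.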
NPC1 prom act: qHTS Assay for NPC1 Promoter Activators; Huh7 NPC1 promoter luciferase reporter, 24 h; Potency, µM (doses to about 9.22 µM), for the others: top-dose activation, hits mostly activators; 2.4% of 320,000 active; further: % of control where 0% means no effect; nearly all actives have a fitted effect of over 60% in size
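NPC1 promoter–luciferase Huh7 cells; 24 h compound; luminescence.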
SMN2 splice up: qHTS Assay for Enhancers of SMN2 Splice Variant Expression; HEK293 SMN2-luciferase splicing reporter, luminescence, 30-36 h; Potency, µM (highest dose often 46.1 µM), inactives show top-dose activity change, positive = activation, most hits filed as activators; 2.8% of 210,000 active; further: % of control where 0% means no effect; nearly all actives have a fitted effect of over 55% in size
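HEK293 cells carry an SMN2 […]–luciferase reporter in which exon 7 inclusion puts luciferase in frame. Cells were plated 10-12 h before compound addition, then incubated 30-36 h at 37C. ONE-Glo luminescence was read; sodium butyrate at 4.5 mM final served as control.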
Rab9 prom act: qHTS Assay for Rab9 Promoter Activators; Huh7 Rab9 promoter-luciferase reporter, luminescence, 24 h; Potency, µM (doses to about 9.22 µM), inactives show top-dose activation, negative = inhibition, most hits filed as activators; 2.8% of 320,000 active; AID 485297, 2010; further: % of control where 0% means no effect; nearly all actives have a fitted effect of over 60% in size
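Luciferase signal after 10 min detection reagent at ambient indicates Rab9 promoter upregulation; stably transfected Huh7 cells were treated 24 h with compound in DMSO at 37 °C, 5% CO2.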
* = called active by the depositor; ? = inconclusive; nt = no result given; [ ] = remark or other dose. The call rests on the fitted dose curve; in most records, active means well fitted curve in the direction sought with a large enough effect; inconclusive means small, poorly fitted or top-dose-only effect, or another doubt; inactive means no such curve, though single readings can be large; an effect the other way counts as inactive or inconclusive. Potency means the concentration at half of the fitted maximal effect.

SMILES | FLuc counter | ELG1 genotoxic | ELG1 DNA repair | NPC1 prom act | SMN2 splice up | Rab9 prom act
O=c1c2c3c(sc2nc(NCCOCCO)n1Cc1ccco1)CCCCC3 | 17µM* | -1% | -1% | ? | nt | -5%
O=C(NCc1ccco1)c1ccc2c(c1)N(Cc1ccccc1F)C(=O)c1ccccc1S2=O (stereo not drawn) | -4% | nt | nt | nt | 7% | nt
Cc1c(CC(=O)N[C@@H](CCCNC(N)=O)C(=O)O)c(=O)oc2cc3oc4c(c3cc12)CCCC4 | 17µM* | 0% | 18% | -1% | nt | -7%
CC(C)(C)c1ccc(Cn2c(=O)cnc3ccccc32)cc1 | 15µM* | ? | -11% | -1% | nt | -1%
C/C(=N/NS(=O)(=O)c1ccc(Cl)cc1)c1cccc(NC(=O)c2ccncc2)c1 | -17% | -2% | 3% | -4% | nt | 0%
C[C@H]1Cc2c(-c3ccccc3)nc3c(c2CO1)CN(C(=O)c1cccnc1)CC3 | nt | nt | nt | nt | 4%[9.22 µM] | nt
CCCCCOC(=O)c1ccc(NC(=O)c2ccco2)cc1 | -17% | -4% | 0% | 9% | 4% | 15%
CC(C)(C)NC(=O)c1cccc(NC(=O)CSc2ccccc2)c1 | 15µM* | -4% | -6% | 1% | -3% | 3%
CCC(=O)N1CCc2cc(S(=O)(=O)Nc3cc(C)ccc3OC)ccc21 | 2% | nt | nt | nt | -8% | nt
CC(=O)Nc1ccc(-c2csc(NNC(=O)c3ccc(C)cc3)n2)cc1 | 2% | -6% | -20% | -4% | -17% | -3%
O=S(=O)(NCC(O)c1ccccc1)c1cc(Cl)sc1Cl (stereo not drawn) | 4% | -3% | 25% | 0% | nt | 7%
C=CCSc1nnc(NC(=O)C2=COCCO2)s1 | 17µM* | ? | ? | 4µM* | nt | 2.2µM*
O=C(NC(=S)Nc1ccccc1N1CCCCC1)c1ccc(-c2cccc([N+](=O)[O-])c2)o1 | 8% | 1% | ? | -7% | -12% | -6%
O=c1c2ccccc2nc(SCc2nc3ccccc3s2)n1CCCO | 13µM* | ? | ? | ? | 14µM* | 2.8µM*
Nc1ccccc1C#CC(=O)c1ccccc1 | 6µM* | -1% | -1% | 0% | nt | -2%
O=C(COc1ccc(Cl)cc1Cl)c1ccc[nH]1 | 17µM* | ? | ? | ? | nt | ?
Cc1c(CCC(=O)NCCCCCC(=O)O)c(=O)oc2c(C)c3oc4c(c3cc12)CCCC4 | ? | 4% | -1% | 1% | nt | -3%
COc1cc2c(C#N)c(N3CCN(c4ccccc4OC)CC3)nc(N)c2c(N)n1 | 24µM* | -9% | 9.2µM* | 0% | -21% | -8%
Cc1ccc(NC(=O)c2ccccn2)c(Br)c1 | 7.6µM* | 4.1µM* | ? | ? | nt | 2.8µM*
CCOc1cc(/C=C/c2cc(C(=O)O)c3ccccc3n2)ccc1O | 4.3µM* | 10% | ? | 1% | 13% | 2%
CCC(=O)c1ccc(N2CCCCCC2)c(F)c1 | 21µM* | ? | ? | 28% | 10% | 22%
Cn1c(-c2ccc3nc(N)sc3c2)nc2cc(N)ccc21 | 21µM* | ? | ? | ? | 7% | 23%
CC(NS(=O)(=O)c1ccc(OCC(=O)N2CCOCC2)c(Cl)c1)c1ccccc1 (stereo not drawn) | 7% | 2% | 15µM* | 0% | -32% | 2%
COc1ccc(C(=O)Nn2cnnc2)cc1OC | -3% | 0% | 5% | -3% | nt | -2%
CCCCc1nnc(SCc2cc(=O)c3cc(C(=O)OCC)ccc3[nH]2)n1C | -11% | nt | nt | nt | nt | nt
O=C(c1cc(-c2ccccc2)on1)N1CCCC1 | 9.5µM* | 1.6µM* | ? | 0.79µM* | 11µM* | 0.89µM*
